# Only some compounds are listed: those with a hit (about 18% of all), similar ones and a draw of the others.
# PLK1 PBD inh – blocks phosphopeptide binding to human PLK1 polo-box domain; P53350; AID 720504; Potency, µM, for the others: max response, negative = inhibition, hits mostly inhibitors; actives 2.8% (n = 360,000); Plk1 PBD binding of FITC phosphopeptide, fluorescence polarization; also: series mostly up to about 57 µM; nearly all actives have a fitted effect of over 65% in size
# TDP1 cell noCPT – qHTS for Inhibitors of human tyrosyl-DNA phosphodiesterase 1 (TDP1): qHTS in cells in absence of CPT; actives 15% (n = 420,000); Potency, µM (doses to about 46.2 µM), without a hit: at the highest dose activity change, negative = growth inhibition, most hits filed as inhibitors; DT40 Tdp1-/- hTDP1 cells, no CPT, ATP luminescence, 48 h; also: nearly all actives have a fitted effect of over 55% in size
#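 Seeded 400 DT40-hTDP1 cells/well (vehicle DMSO, no 20 nM CPT); pinned compounds; ≥48 hr at 37 °C; CellTiter-Glo luminescence as viability measure.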
# GCN5L2 inh – GCN5L2 (KAT2A) acetyltransferase inhibition | Q92830 | GCN5L2 HAT assay, ThioGlo1 CoA-SH fluorescence | Potency, µM (highest dose often 58.9 µM), inactives show at the top dose activity change, negative = inhibition, actives largely listed as inhibitors | actives 0.21% (n = 390,000)
#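 ThioGlo1-coupled HAT assay: 20nM GCN5L2, 70uM acetyl-CoA, 75uM H3(1-25) peptide, pH 7.5. Fluorescence read at 340/540nm at start and after 20 min at room temperature.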
# TDP1 block – inhibitors of human tyrosyl-DNA phosphodiesterase TDP1 | Q9NUW8 | recombinant TDP1, AlphaScreen DNA substrate cleavage | Potency, µM (top dose mostly 130 µM), inactives show top-dose activity change, negative = inhibition, actives largely listed as inhibitors | actives 0.28% (n = 350,000); also: nearly all actives have a fitted effect of over 40% in size
# Target sequence (Q9NUW8 whole entry, looked up): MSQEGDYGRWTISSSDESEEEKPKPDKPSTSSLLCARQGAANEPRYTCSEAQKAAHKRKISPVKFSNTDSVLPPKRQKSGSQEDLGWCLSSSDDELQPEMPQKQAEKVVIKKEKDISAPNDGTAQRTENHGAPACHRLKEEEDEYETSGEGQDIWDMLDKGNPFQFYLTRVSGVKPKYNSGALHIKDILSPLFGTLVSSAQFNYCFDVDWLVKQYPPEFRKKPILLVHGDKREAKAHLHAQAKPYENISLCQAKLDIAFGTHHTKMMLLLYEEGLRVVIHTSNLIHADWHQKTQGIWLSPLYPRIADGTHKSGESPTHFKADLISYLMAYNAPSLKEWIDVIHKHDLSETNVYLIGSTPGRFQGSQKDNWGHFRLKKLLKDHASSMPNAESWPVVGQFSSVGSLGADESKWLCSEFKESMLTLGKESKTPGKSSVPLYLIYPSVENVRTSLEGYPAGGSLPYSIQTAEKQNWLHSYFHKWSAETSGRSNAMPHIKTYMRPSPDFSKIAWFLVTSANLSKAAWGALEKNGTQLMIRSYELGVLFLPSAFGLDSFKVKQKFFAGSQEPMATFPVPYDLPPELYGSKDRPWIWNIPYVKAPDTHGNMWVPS
#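 E. coli-derived human Tdp1, 1 nM final. Cpd preinc 15 min RT; substrate 15 nM final, 5 min RT; AS bead mix 10 ug/ml final, 10 min RT. Signal loss = tyrosine-FITC cleavage. No-enzyme wells = max signal.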
# VDR inhibitor – blocks the human vitamin D receptor | P11473 | VDR-SRC2-3 peptide fluorescence polarization, 2 h | Potency, µM, for the others: max response, negative = inhibition, actives largely listed as inhibitors | actives 0.93% (n = 400,000) | AID 504847
#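 The screen uses fluorescence polarization to detect compounds that interfere with recruitment of the SRC2-3 coactivator peptide to VDR; plates are read after 2 h at room temperature.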
# DT40 TDP1 CPT – growth inhibition of DT40 Tdp1-/-;hTDP1 cells with camptothecin (screen for TDP1 inhibitors); chicken DT40 Tdp1-/-;hTDP1 cells + 20 nM CPT, ATP luminescence, 48 h; Potency, µM (doses to about 46.2 µM), inactives show at the highest dose activity change, negative = growth inhibition, most hits filed as inhibitors; actives 12% (n = 420,000); AID 686979; also: nearly all actives have a fitted effect of over 55% in size
#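 Cell growth measured by CellTiter-Glo luminescence after a minimum 48 h, 37 C compound exposure with 20 nM CPT in Tdp1-knockout DT40 cells stably expressing hTDP1, seeded 400/well; qHTS titration format.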
# The depositor's hits bear a star; ? = inconclusive; nt = not tested or not shown; [ ] = remark or other dose. Calls follow the shape of the dose curve; as a rule, active = well fitted curve in the direction sought with a large enough effect; inconclusive = small, poorly fitted or top-dose-only effect, or another doubt; inactive = no such curve, though single readings can be large; an effect the other way counts as inactive or inconclusive. % is scaled to controls: 0 for no effect and ±100 for the full control effect; potency is read from the fitted curve at half-maximal effect.
SMILES,PLK1 PBD inh,TDP1 cell noCPT,GCN5L2 inh,TDP1 block,VDR inhibitor,DT40 TDP1 CPT
CCOc1ccc(C(=O)C2CCN(C(=O)c3ccc([N+](=O)[O-])cc3)CC2)cc1,2%,21µM*,-13%,nt,-13%,?
CCCN1CCc2c(sc3nc(SCC)n(-c4ccccc4)c(=O)c23)C1,-16%,15µM*,-1%,nt,7%,?
O=C1C=C(O)c2c(O)cc(O)c(O)c2C1=O,?,?,nt,nt,-18%,?
CCn1c(C)nc2cc(NS(=O)(=O)c3ccccc3)cc(C(=O)N3C[C@@H](C)O[C@@H](C)C3)c21,nt,-15%,nt,nt,nt,-3%
CC[C@H](C)[C@H](NC(=O)[C@H](Cc1ccc(O)cc1)NC(=O)[C@@H](NC(=O)[C@H](CCCN=C(N)N)NC(=O)[C@@H](N)CC(=O)O)C(C)C)C(=O)N[C@@H](Cc1cnc[nH]1)C(=O)N1CCC[C@H]1C(=O)O,nt,nt,-20%,10%,1%,nt
COC(=O)c1ccc(NC(=O)CSc2nccn2CCc2ccccc2)cc1,-10%,18µM*,2%,-7%,11%,?
CCN(Cc1ccc(O)cc1)CC1CCCN(CCc2cccc(F)c2)C1 (stereo not drawn),-2%,?,-18%,nt,-5%,16µM*
Cc1cccc(C)c1-n1nnnc1C1(C)CCC(=O)N1Cc1cccc(C(F)(F)F)c1 (stereo not drawn),-13%,23µM*,nt,nt,nt,23µM*
O=C(NNC(=O)C1CCN(S(=O)(=O)c2cccc(Cl)c2)CC1)C1CC1,-13%,25%,1%,2%,-3%,-3%
COc1ccc2nc3sc(C(=O)N4CCN(c5ccc(F)cc5)CC4)cc3cc2c1,nt,-26%,-6%,-2%[12.3 µM],-21%,15%
COCCn1c(C)cc(/C=C2/NC(=O)N(c3ccc(Cl)cc3)C2=O)c1C,-1%,14%,-5%,5%,-14%,4%
COc1cccc(CNC(=O)CCc2c(C)c3cc4c(C)coc4c(C)c3oc2=O)c1,nt,?,-17%,0%,3%,?
CCOC(=S)SCC(=O)N1CCc2cc(OC)ccc2C1C1C(=O)CCCC1=O (stereo not drawn),-5%,18µM*,-7%,nt,1%,?
C[C@@H](C(=O)Nc1ccc2ccccc2c1)[C@@H]1C[C@@]1(C)[C@@H](NC(=O)c1cnccn1)c1ccccc1,?,?,-11%,-7%,-6%,26µM*
Cc1cc2nc(-c3cc(NC(=O)c4cc5ccccc5o4)ccc3Cl)oc2cc1C,nt,16µM*,-17%,0%[12.3 µM],?,?
COC1CCCN(Cc2nc(Cc3ccccc3F)no2)C1 (stereo not drawn),-10%,2%,-1%,-10%,16%,7%
O=C(CSc1ncnc2ccccc12)c1ccc2c(c1)OCCO2,-13%,18µM*,-11%,5%,-18%,18µM*
COc1ccc(C(C(=O)NC(C)(C)C)n2c(-c3ccc(C(F)(F)F)cc3)nc3ccccc32)cc1 (stereo not drawn),-3%,?,nt,nt,nt,16µM*
CC1=Nc2ccccc2/C1=C/c1nc(-c2ccc(C)s2)oc1O,5%,?,-13%,5%,-12%,?
COc1ccc(/C=C2\N=C(SC)SC2=O)cc1OC,3%,-7%,-10%,-4%,0%,4%
CC(=O)Nc1cccc(-c2cnc(N)c(C(=O)c3cccnc3)n2)c1,-16%,10µM*,-5%,-12%,-10%,8.2µM*
COc1ccccc1Nc1sc(C(=O)c2ccc(F)cc2)c(N)c1S(=O)(=O)c1ccc(C)cc1,nt,nt,-13%,1%,11%,nt
CC(=O)OCOC(c1ccc2ccccc2c1)P(=O)(OCOC(C)=O)OCOC(C)=O (stereo not drawn),nt,?,-3%,9%,-6%,?
C(=C\c1ccccc1)/CN1CCN(C(c2ccccc2)c2nnnn2C2CCCCC2)CC1 (stereo not drawn),7%,13µM*,nt,nt,nt,?
CCCCCCCCN1C(=O)[C@H](CC(=O)N2CCN(C(=O)OCC)CC2)C[C@@]2(C(=O)OC)CC(C)(C)CC=C12,-17%,13µM*,nt,nt,nt,13µM*
SMILES,PLK1 PBD inh,TDP1 cell noCPT,GCN5L2 inh,TDP1 block,VDR inhibitor,DT40 TDP1 CPT
CCOc1cc(C2C(C(=O)OC)=C(C)NC3=C2C(=O)c2ccccc23)c(Br)cc1OC (stereo not drawn),nt,?,-11%,nt,-4%,-30%
Cc1cccc(C=CC(=O)c2ccccc2)c1,-12%,23µM*,nt,nt,45µM*,?
CCOC(=O)C(C)Oc1cccc2c(=O)n(CC(=O)NCc3ccccc3)ccc12 (stereo not drawn),-4%,0.92µM*,3%,nt,-7%,0.58µM*
COc1ccccc1N1C(C)=CC(=C(C#N)c2nc3ccccc3s2)C=C1C,?,13µM*,-10%,1%,2%,8.2µM*
Cc1ccc(OCC(=O)Nc2ccc3[nH]c(=O)sc3c2)cc1,nt,-25%,0%,-10%,0%,5%
CC(C)CC1C(=O)N(Cc2cn(CCC3OCCCO3)nn2)CCS(=O)(=O)N1Cc1ccc(-c2ccc(Cl)nc2)cc1 (stereo not drawn),-6%,21µM*,nt,nt,nt,?
Cc1nc2c(c(=O)n1CCC1=CCCCC1)c1nc3ccccc3nc1n2/N=C/c1ccco1,?,23µM*,-27%,nt,-6%,16µM*
CCOC(=O)C1(CCCc2ccccc2)CCN(C2CCSCC2)CC1,-14%,13µM*,?,0%,1%,16µM*
CN(C)/C(=C\C(=O)c1ccccc1)C(=O)c1ccccc1,-3%,-7%,nt,nt,-10%,-2%
Oc1ccc(-c2nn[nH]n2)c2cccnc12,nt,nt,nt,3%,nt,nt
CC1CN(Cc2ccco2)C(=S)NC1=O (stereo not drawn),-18%,-3%,nt,nt,5%,8%
CC(=O)Nc1ccc(-c2csc(NNC(=O)c3ccccc3)n2)cc1,-12%,1.3µM*,-4%,0%,10%,12µM*
CC(C)CN1CC[C@@]2(CCCN(C(=O)c3csnn3)C2)C1,nt,?,8%,nt,7%,-24%
